# Where “and” joins values, the source holds several entries; their conditions need not be identical. Equal entries are not always repeated. Results filed as inconclusive are left out. Entries that show only a call come without a potency. The source holds several records for some structures; these can differ, active in one and inactive in another. Calls of active or inactive are those of the source. Unless noted, calls follow the shape of the dose curve; as a rule, active = well fitted curve in the direction sought with a large enough effect in the repeat runs; inconclusive = weak or mixed curves; inactive = no such curve, though single readings can be large; an effect the other way counts as inactive or inconclusive.
# Columns and labels:
# [1] = qHTS assay to identify small molecule antagonists of the thyroid receptor (TR) signaling pathway - cell viability counter screen (AID 743064); also: nearly all actives have a fitted effect of over 50% in size; also: potency is read from the fitted curve at half-maximal effect
# Outline: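 Viability of T3-stimulated (1 nM final) GH3.TRE-Luc cells is measured by CellTiter-Fluor fluorescence after 23.5 h compound exposure at 37 °C plus 30 min reagent incubation.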
# [2] = tested on: thyroid hormone receptor (rat, GH3 cells); test: qHTS assay to identify small molecule agonists of the thyroid receptor (TR) signaling pathway (AID 743066; calls by dose curve)
# [3] = qHTS assay to identify small molecule antagonists of the estrogen receptor alpha (ER-alpha) signaling pathway - cell viability counter screen (AID 743074; calls by dose curve; also: nearly all actives have a fitted effect of over 45% in size; also: potency is read from the fitted curve at half-maximal effect)
# [4] = qHTS assay to identify small molecule antagonists of the estrogen receptor alpha (ER-alpha) signaling pathway using the BG1 cell line - cell viability counter screen (AID 743081);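 also: compound given together with 17beta-estradiol as the ER stimulus; series mostly up to about 70 µM; nearly all actives have a fitted effect of over 45% in size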
# Aromatase (Homo sapiens) = Aromatase (Homo sapiens) (UniProt P11511); test: qHTS assay to identify aromatase inhibitors (AID 743083); also: nearly all actives have a fitted effect of over 55% in size; also: potency is read from the fitted curve at half-maximal effect
# [5] = qHTS assay to identify aromatase inhibitors - cell viability counter screen (AID 743084);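 also: cells stimulated with testosterone during compound exposure; nearly all actives have a fitted effect of over 55% in size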
# [6] = target: Aryl hydrocarbon receptor (Homo sapiens) (UniProt P35869); test: qHTS assay to identify small molecule that activate the aryl hydrocarbon receptor (AhR) signaling pathway (AID 743085); also: nearly all actives have a fitted effect of over 15% in size; also: potency is read from the fitted curve at half-maximal effect;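 as to activation: HG2L7.5c1 human HepG2 liver cells with stably integrated DRE-driven firefly reporter; series mostly up to about 70 µM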
# Outline: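 A multiplexed format paired cell viability (CellTiter-Fluor fluorescence) with AhR-dependent luciferase output (ONE-Glo luminescence) in the same wells of HepG2 DRE-luc cells after 24 h compound exposure at 37C.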
# [7] = qHTS assay to identify small molecule that activate the aryl hydrocarbon receptor (AhR) signaling pathway - cell viability counter screen (AID 743086);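 also: HepG2 liver cells carrying the AhR DRE luciferase reporter; series mostly up to about 70 µM; nearly all actives have a fitted effect of over 45% in size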
# Outline: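 HepG2-AhR-luc (HG2L7.5c1) cells, 4000/well, treated 24 h at 37 C with compound; viability measured as CellTiter-Fluor fluorescence after 30 min in the same wells as the luciferase read.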
# [8] = target: Peroxisome proliferator-activated receptor gamma (Homo sapiens) (UniProt P37231); test: qHTS assay to identify small molecule agonists of the peroxisome proliferator-activated receptor gamma (PPARg) signaling pathway (AID 743094; active = well fitted activation curve with a large enough effect in the signal ratio in the repeat runs, not every such curve was filed as active; the % refers to the signal ratio)
# Outline: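 Agonism was assessed in a beta-lactamase reporter system, HEK293H cells with a stably integrated UAS-bla construct under PPARg control; the 17 h treatment at 37C preceded a 1 h room-temperature FRET substrate read.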
# [9] = target: Peroxisome proliferator-activated receptor gamma (Homo sapiens) (UniProt P37231); test: qHTS assay to identify small molecule antagonists of the peroxisome proliferator-activated receptor gamma (PPARg) signaling pathway (AID 743191; calls by dose curve; also: nearly all actives have a fitted effect of over 30% in size; also: potency is read from the fitted curve at half-maximal effect)
# Outline: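 GeneBLAzer PPARg UAS-bla HEK293H cells, 5 h post-plating, exposed to compounds 17 h at 37C. LiveBLAzer B/G FRET substrate added for 1 h at room temperature; beta-lactamase reporter read by fluorescence intensity.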
# [10] = qHTS assay to identify small molecule antagonists of the peroxisome proliferator-activated receptor gamma (PPARg) signaling pathway - cell viability counter screen (AID 743194); also: nearly all actives have a fitted effect of over 55% in size
# Outline: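 Cytotoxicity counter screen in PPARg-bla HEK293H cells, same wells as reporter assay. Compounds plus 50 nM rosiglitazone (final) for 17 h at 37 C, then viability read by CellTiter-Glo luminescence.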
# [11] = qHTS assay for small molecule agonists of the antioxidant response element (ARE) signaling pathway (AID 743202; active = well fitted activation curve with a large enough effect in the signal ratio in the repeat runs, not every such curve was filed as active; the % refers to the signal ratio; also: potency is read from the fitted curve at half-maximal effect)
# Outline: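 HepG2 ARE-bla cells; 16 h treatment at 37 C; FRET-based beta-lactamase fluorescence read after 2 h substrate incubation at room temperature.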
# [12] = qHTS assay for small molecule agonists of the antioxidant response element (ARE) signaling pathway - cell viability counter screen (AID 743203; calls by dose curve; also: nearly all actives have a fitted effect of over 55% in size; also: potency is read from the fitted curve at half-maximal effect)
# Outline: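 ATP content via CellTiter-Glo luminescence served as the viability measure. Cells: ARE-bla HepG2, 2,000 per well. Exposure: 16 hrs, 37C/5% CO2.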
# [13] = qHTS assay for small molecule activators of the heat shock response signaling pathway - cell viability counter screen (AID 743209); also: nearly all actives have a fitted effect of over 50% in size; also: potency is read from the fitted curve at half-maximal effect
# Outline: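 Compounds dissolved in DMSO were added to overnight-plated HSE-bla HeLa cells and left 5 h at 37 C. Cell viability was quantified by luminescence using CellTiter-Glo.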
# [14] = qHTS assay to identify small molecule antagonists of the thyroid receptor (TR) signaling pathway (AID 743065)
# Outline: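 GH3.TRE-Luc rat pituitary cells (two TREs driving luciferase) were dosed with compound, then stimulated with 1 nM T3 (final) for 23.5 h at 37 C. ONE-Glo luminescence was the read-out, with CellTiter-Fluor fluorescence as the cytotoxicity counter-screen.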
# [15] = target: Estrogen receptor (Homo sapiens) (UniProt P03372); test: qHTS assay to identify small molecule antagonists of the estrogen receptor alpha (ER-alpha) signaling pathway (AID 743069; active = well fitted curve in the direction sought with a large enough effect in the signal ratio in the repeat runs, not every such curve was filed as active; the % refers to the signal ratio)
# Outline: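 In this cell-based reporter format, GripTite HEK293 cells harbouring ER-alpha-UAS-bla were grown overnight with 2% charcoal-stripped FBS, dosed with DMSO-dissolved compounds, then challenged with 17beta-estradiol. After 18 hr at 37C, beta-lactamase activity was detected by FRET fluorescence.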
# [16] = target: Estrogen receptor (Homo sapiens) (UniProt P03372); test: qHTS assay to identify small molecule agonists of the estrogen receptor alpha (ER-alpha) signaling pathway (AID 743075; calls by dose curve)
# [17] = target: Estrogen receptor (Homo sapiens) (UniProt P03372); test: qHTS assay to identify small molecule agonists of the estrogen receptor alpha (ER-alpha) signaling pathway using the BG1 cell line (AID 743079); also: nearly all actives have a fitted effect of over 20% in size
# [18] = qHTS assay to identify small molecule antagonists of the estrogen receptor alpha (ER-alpha) signaling pathway using the BG1 cell line (AID 743080; calls by dose curve;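 also: BG1 cells stimulated with 17beta-estradiol alongside compound; series mostly up to about 70 µM; nearly all actives have a fitted effect of over 25% in size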)
# Outline: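 BG1-Luc-4E2 cells (endogenous full-length ER-alpha, stable 4×ERE-luciferase) were starved 5 days in phenol-red-free medium with 10% charcoal-stripped FBS, plated 24 h, then given compound plus 17beta-estradiol for 21.5 h at 37 C; ONE-Glo luminescence read after 30 min.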
# [19] = qHTS assay for small molecule activators of the heat shock response signaling pathway (AID 743210; active = well fitted activation curve with a large enough effect in the signal ratio in the repeat runs, with a control signal flat, not every such curve was filed as active; the % refers to the signal ratio;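 also: HeLa cells with beta-lactamase reporter driven by heat shock elements; series mostly up to about 63 µM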)
# Outline: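 Following overnight attachment, HSE-bla HeLa cells received test compounds for 5 h at 37 C; beta-lactamase activity was then detected via FRET substrate fluorescence.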
# Sequence of Aryl hydrocarbon receptor (Homo sapiens) (P35869 whole entry, looked up): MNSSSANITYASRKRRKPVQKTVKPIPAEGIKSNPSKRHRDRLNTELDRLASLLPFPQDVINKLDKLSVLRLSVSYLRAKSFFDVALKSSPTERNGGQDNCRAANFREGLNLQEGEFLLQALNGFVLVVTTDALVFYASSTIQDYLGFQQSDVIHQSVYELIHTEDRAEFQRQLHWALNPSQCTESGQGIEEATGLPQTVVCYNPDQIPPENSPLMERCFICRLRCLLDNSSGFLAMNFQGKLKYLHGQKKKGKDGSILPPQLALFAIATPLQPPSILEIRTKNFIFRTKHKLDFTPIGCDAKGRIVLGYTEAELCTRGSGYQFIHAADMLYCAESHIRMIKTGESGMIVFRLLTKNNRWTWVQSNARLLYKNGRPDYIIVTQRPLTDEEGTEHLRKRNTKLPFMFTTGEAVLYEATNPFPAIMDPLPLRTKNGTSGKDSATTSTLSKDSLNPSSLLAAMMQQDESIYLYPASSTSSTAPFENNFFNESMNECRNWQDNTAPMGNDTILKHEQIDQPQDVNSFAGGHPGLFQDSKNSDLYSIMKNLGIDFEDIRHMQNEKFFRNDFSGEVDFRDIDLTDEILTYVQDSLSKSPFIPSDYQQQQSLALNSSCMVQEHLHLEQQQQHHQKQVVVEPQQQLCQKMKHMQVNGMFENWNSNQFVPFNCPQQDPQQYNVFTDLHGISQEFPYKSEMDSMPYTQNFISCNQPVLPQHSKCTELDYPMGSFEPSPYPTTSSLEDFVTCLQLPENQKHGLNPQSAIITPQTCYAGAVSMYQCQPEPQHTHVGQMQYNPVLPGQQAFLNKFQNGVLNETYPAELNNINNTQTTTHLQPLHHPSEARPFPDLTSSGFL
# Sequence of Aromatase (Homo sapiens) (P11511 whole entry, looked up): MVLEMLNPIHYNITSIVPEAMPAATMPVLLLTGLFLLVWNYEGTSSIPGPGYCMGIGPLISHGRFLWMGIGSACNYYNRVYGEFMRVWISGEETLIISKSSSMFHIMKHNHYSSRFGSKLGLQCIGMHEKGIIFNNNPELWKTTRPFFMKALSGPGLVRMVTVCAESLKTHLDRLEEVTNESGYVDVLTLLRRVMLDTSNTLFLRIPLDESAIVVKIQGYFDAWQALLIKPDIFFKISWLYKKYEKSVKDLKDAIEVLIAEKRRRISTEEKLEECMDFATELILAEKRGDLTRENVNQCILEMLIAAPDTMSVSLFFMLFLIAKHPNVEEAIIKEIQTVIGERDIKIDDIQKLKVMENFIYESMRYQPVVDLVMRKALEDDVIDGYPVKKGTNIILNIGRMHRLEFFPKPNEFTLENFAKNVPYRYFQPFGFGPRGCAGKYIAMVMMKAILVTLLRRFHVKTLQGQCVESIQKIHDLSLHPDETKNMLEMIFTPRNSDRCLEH
# Sequence of Peroxisome proliferator-activated receptor gamma (Homo sapiens) (P37231 whole entry, looked up): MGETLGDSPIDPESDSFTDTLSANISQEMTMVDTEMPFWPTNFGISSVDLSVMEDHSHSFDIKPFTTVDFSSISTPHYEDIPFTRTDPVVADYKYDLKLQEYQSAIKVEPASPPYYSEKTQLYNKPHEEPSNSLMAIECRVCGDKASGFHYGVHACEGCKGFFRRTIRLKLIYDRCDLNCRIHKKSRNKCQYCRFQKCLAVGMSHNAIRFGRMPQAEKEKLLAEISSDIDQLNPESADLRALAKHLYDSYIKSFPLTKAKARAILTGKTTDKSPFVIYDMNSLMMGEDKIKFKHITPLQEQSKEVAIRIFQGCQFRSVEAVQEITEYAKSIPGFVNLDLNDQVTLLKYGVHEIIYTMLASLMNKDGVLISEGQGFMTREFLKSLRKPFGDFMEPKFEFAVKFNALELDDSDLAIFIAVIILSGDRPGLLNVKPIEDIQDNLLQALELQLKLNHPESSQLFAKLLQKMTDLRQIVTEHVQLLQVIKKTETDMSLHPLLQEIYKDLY
# Sequence of Estrogen receptor (Homo sapiens) (P03372 whole entry, looked up): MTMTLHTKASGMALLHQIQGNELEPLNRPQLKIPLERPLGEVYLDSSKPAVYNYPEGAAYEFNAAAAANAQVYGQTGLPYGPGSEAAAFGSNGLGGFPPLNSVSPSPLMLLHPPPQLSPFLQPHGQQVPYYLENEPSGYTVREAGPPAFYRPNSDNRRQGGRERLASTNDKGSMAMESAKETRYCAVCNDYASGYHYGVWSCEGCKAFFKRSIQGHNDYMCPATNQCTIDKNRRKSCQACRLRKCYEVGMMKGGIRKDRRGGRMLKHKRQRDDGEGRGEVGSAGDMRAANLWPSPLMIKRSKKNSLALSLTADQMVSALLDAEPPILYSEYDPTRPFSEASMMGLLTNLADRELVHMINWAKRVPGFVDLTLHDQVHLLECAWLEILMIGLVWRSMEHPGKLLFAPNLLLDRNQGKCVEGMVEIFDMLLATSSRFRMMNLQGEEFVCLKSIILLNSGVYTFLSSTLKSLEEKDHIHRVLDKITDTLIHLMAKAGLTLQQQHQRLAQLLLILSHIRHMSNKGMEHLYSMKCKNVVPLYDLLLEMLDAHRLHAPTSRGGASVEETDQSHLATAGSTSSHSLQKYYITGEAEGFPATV
SMILES,Potency [1],outcome [2],Potency [3],Potency [4],Potency (Aromatase (Homo sapiens)),Potency [5],Potency [6],Potency [7],outcome [8],Potency [9],Potency [10],Potency [11],Potency [12],Potency [13],Potency [14],Potency [15],Potency [16],Potency [17],Potency [18],outcome [19]
CN(C)c1cccc(O)c1,inactive,inactive,inactive,inactive,inactive,inactive,15.6 µM (active) and 30.6 µM (active),inactive,inactive,inactive,inactive,55.3 µM (active),inactive,inactive,,,,,,
CCCCCCCCCCCCN,inactive and 24.3 µM (active),inactive,inactive and 54.9 µM (active),inactive,61.1 µM (active),,inactive,inactive,inactive,,,inactive,inactive and 24.3 µM (active),inactive and 43.6 µM (active),,,,,,
CC(C)(C)C1CCC(O)CC1 (configuration not stated),,inactive,inactive,inactive,inactive,inactive,,inactive,inactive,inactive,inactive,inactive,inactive,inactive,inactive,inactive,inactive,inactive,inactive,inactive
NC(=O)NNc1ccccc1,inactive,inactive,inactive,inactive,inactive,inactive,inactive,inactive,,,inactive,inactive,inactive,inactive,,,,,,
O=C(O)c1cc(-c2ccccc2)nc2ccccc12,inactive,inactive,inactive,inactive,inactive,inactive,58.4 µM (active),inactive,,inactive,inactive,inactive,inactive,inactive,,,,,,inactive
O=C(O)c1ccc([N+](=O)[O-])cc1,inactive,inactive,inactive,inactive,inactive,inactive,inactive,inactive,,,inactive,inactive,inactive,inactive,,,,,,
CCCCCCCCCC(=O)O,inactive,inactive,inactive,inactive,inactive,inactive,,inactive,,30.9 µM (active),inactive,inactive,inactive,inactive,,,,,,inactive
O=c1c(-c2ccc(O)cc2)coc2cc(O)ccc12,,,,inactive,inactive,inactive,,inactive,inactive,,inactive,,,inactive,,inactive,,,,inactive
CC(C)NCC(O)COc1cccc2ccccc12 (configuration not stated),30.6 µM (active),inactive,inactive,inactive,inactive,inactive,inactive,inactive,,,inactive,,inactive,inactive,,,,,,
C[C@@H]1O[C@@H](OC[C@H]2O[C@@H](Oc3c(-c4ccc(O)c(O)c4)oc4cc(O)cc(O)c4c3=O)[C@H](O)[C@@H](O)[C@@H]2O)[C@H](O)[C@H](O)[C@H]1O,,inactive,inactive,inactive,inactive,inactive,inactive,inactive,,,inactive,,inactive,inactive,inactive,,,,,inactive
CNC[C@H](O)[C@@H](O)[C@H](O)[C@H](O)CO,inactive,inactive,inactive,inactive,,,,inactive,,,inactive,inactive,inactive,inactive,,,,,,inactive
CCOC(=O)/C=C\C(=O)OCC,inactive,,inactive,inactive,inactive,inactive,inactive,inactive,inactive,inactive,inactive,inactive,inactive,inactive,,inactive,inactive,inactive,inactive,inactive
CCc1ccc(O)cc1,inactive,inactive,inactive,inactive,inactive,inactive,inactive,inactive,inactive,inactive,inactive,inactive,inactive,inactive,,,,,,inactive
C=C(C#N)C(=O)OCC,inactive,inactive,inactive,inactive,inactive,inactive,inactive,inactive,inactive,,inactive,inactive,inactive,inactive,,,,,,
CCC(=O)O,inactive,,inactive,inactive,inactive,inactive,inactive,inactive,inactive,inactive,inactive,inactive,inactive,inactive,,inactive,inactive,inactive,inactive,inactive
C=C(C)C(=O)OCCC[Si](OC)(OC)OC,,inactive,inactive,inactive,inactive,inactive,inactive,inactive,inactive,inactive,inactive,inactive,inactive,inactive,,inactive,inactive,inactive,inactive,
